This passage reports growth inhibition results from PubChem BioAssay (NCI).

The nature of assay [1]: NCI Yeast Anticancer Drug Screen. Data for the rad50 strain (AID 155).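 Further: 0% = growth of vehicle-only cultures of the same strain.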 The following applies: S. cerevisiae rad50 strain growth inhibition, stronger effect = higher value; at 50.0 µM unless noted. Summed up: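 Relative growth inhibition (compound vs vehicle) was measured in yeast with a defined repair-gene alteration.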
A short description of assay [2]: NCI Yeast Anticancer Drug Screen. Data for the mec2-1 strain (AID 157). The following applies: S. cerevisiae mec2-1 strain, stronger effect = higher value; at 50.0 µM unless noted. The essentials:
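Using mec2-1 yeast: add compound, measure growth, express inhibition versus vehicle-treated cultures.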

The nature of assay [3]: NCI Yeast Anticancer Drug Screen. Data for the sgs1 mgt1 strain (AID 161).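 Further: 0% = growth of cultures given vehicle only.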 The following applies: S. cerevisiae sgs1 mgt1 strain, stronger effect = higher value; at 50.0 µM unless noted. Summed up: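 Compounds are added to genetically altered yeast, and growth is compared with cultures given vehicle alone to give percent inhibition.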
Assay [4] is described as follows: NCI Yeast Anticancer Drug Screen. Data for the cln2 rad14 strain (AID 165).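 Further: 0% = growth equal to vehicle treated cultures.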 The following applies: S. cerevisiae cln2 rad14 strain, stronger effect = higher value; at 50.0 µM unless noted. The essentials:
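Yeast strain cln2 rad14, bearing defects in cell cycle control and DNA repair, serves as the test system; values reflect growth inhibition compared with vehicle.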

Assay [5] can be described thus: NCI Yeast Anticancer Drug Screen. Data for the bub3 strain (AID 167). The following applies: S. cerevisiae bub3 mutant strain, stronger effect = higher value; at 50.0 µM unless noted. The essentials: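 Screening used yeast with an engineered genetic alteration affecting cell cycle control. Compound-exposed cultures were compared with vehicle cultures, and reduced growth was taken as inhibition.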

Assay [6] can be described thus: NCI Yeast Anticancer Drug Screen. Data for the mlh1 rad18 strain (AID 175). The following applies: S. cerevisiae mlh1 rad18 strain growth inhibition, stronger effect = higher value; at 50.0 µM unless noted. The essentials:
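Steps: expose repair-defective yeast to compound; measure growth; express inhibition against vehicle-treated controls.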

Where “and” joins values, the source holds several entries; their conditions need not be identical. Equal entries are not always repeated. The panel holds about 79,000 compounds, 15% with a hit somewhere; the sample as a whole holds those more often. A number with no mark means an inactive call. Calls of active or inactive are those of the source. No stated cut-off is given here; in the data, active means growth inhibition above about 70%; inactive means the rest.

Take `COc1ccc(NC(=O)c2ccc(OC)cc2)cc1`: the growth inhibition in assay [1] is 0.7%; in assay [2], -8.9%; in assay [3], 5.2%; in assay [4], 1.95%; in assay [5], 7.85%; in assay [6], -3.7%.
With `CCOc1ccccc1Nc1ccc(N)cc1S(=O)(=O)O`, the growth inhibition in assay [1] is 9.45%; in assay [2], 0.85%; in assay [3], -31.5%; in assay [4], -6.2%; in assay [5], 1.35%; in assay [6], -8.05%.
With `CC(=O)OCCOCNC(=S)N/N=C(\C)c1ccco1`, the growth inhibition in assay [1] is -19.9%; in assay [2] it was -8.3%; in assay [3] it was 3.4%; in assay [4], 3.8%; in assay [5], -4.95%; in assay [6], -11.9%.
For `CCN(CC)/N=C/c1cc([N+](=O)[O-])ccc1O`, the growth inhibition is 24.9% in assay [1]; 5.4% in assay [2]; -6.85% in assay [3]; -50.9% in assay [4]; 2.9% in assay [5]; 15.7% in assay [6].
`N#CC1CSCC1=O` (stereo not given): the growth inhibition is -6.5% in assay [1]; -8.8% in assay [2]; -20.4% in assay [3]; -12.8% in assay [4]; 9.9% in assay [5]; -1.9% in assay [6].
In the case of `C=C(c1c(C)cccc1OC(C)=O)c1c(C)cccc1OC(C)=O`, the growth inhibition in assay [1] is -8.8%; in assay [2], -10.6%; in assay [3] it was -0.6%; in assay [4], -9.1%; in assay [5], 17.3%; in assay [6], -6.55%.
For the molecule `O=C(Nc1ccc(-c2cn3ccccc3n2)cc1)c1ccccc1O`, the growth inhibition in assay [1] is 7.7%; in assay [2] it was -11.8%; in assay [3] it was 20.6%; in assay [4], 36.1%; in assay [5] it was 10.2%; in assay [6], 4.75%.
As for `CCCc1cc(Cl)ccc1OCC(=O)O`, the growth inhibition is 32.4% in assay [1]; 18.9% in assay [2]; 14.1% in assay [3]; 11.6% in assay [4]; 20.5% in assay [5]; 10.3% in assay [6].
`Cc1nn(C(=O)Cc2ccccc2)c2c1C(c1ccc(Cl)cc1)SC(N)=N2` (stereo not given): the growth inhibition in assay [1] is -30.1%; in assay [2], -31.5%; in assay [3], -29.1%; in assay [4], 6.45%; in assay [5] it was -23.6%; in assay [6], -25.1%.
For the molecule `Cc1cc2ccccc2c(N=Cc2cc(Br)cc(Br)c2O)c1C#N`, the growth inhibition in assay [1] was 59.8%; in assay [2] it was 87.5% (active); in assay [3], 96.8% (active); in assay [4], 60.2%; in assay [5], 83.8% (active); in assay [6], 97.8% (active).
`COc1ccc(C(=O)CC(c2ccccc2)C(C#N)c2ccccc2)cc1` (stereo not given): the growth inhibition in assay [1] was 1.8% and -5.7%; in assay [2], 5.6% and -8.55%; in assay [3], -6.2% and 26.1%; in assay [4] it was -107% and -72.5%; in assay [5], 8.95% and -5.05%; in assay [6], -7% and 8.5%.
Take `Nc1ncc2c(n1)-c1ccccc1OC2`: the growth inhibition in assay [1] is -29.5%; in assay [2] it was 2.8%; in assay [3] it was -12.4%; in assay [4], -1.4%; in assay [5], -20.9%; in assay [6] it was -10.4%.
As for `CC(C)(C)OC(=O)COc1ccc(NC(=O)COc2ccc(Cl)c(Cl)c2)cc1`, the growth inhibition in assay [1] is -17.4%; in assay [2] it was -22.2%; in assay [3], -10.2%; in assay [4], -28.8%; in assay [5], -1.8%; in assay [6] it was -8.6%.
Take `COc1ccc2nc(C(=O)c3ccccc3)c(C)cc2c1`: the growth inhibition was 8.4% in assay [1]; -28.5% in assay [2]; -10.7% in assay [3]; 1.8% in assay [4]; -10.9% in assay [5]; -13.2% in assay [6].
On to `CC(=O)COC(=O)c1ccccc1`, for which the growth inhibition is 32.1% in assay [1]; 3.5% in assay [2]; 28.7% in assay [3]; 0% in assay [4]; 10.2% in assay [5]; 26.2% in assay [6].
On to `CN(C)c1ccc(C=Nc2c(N)n(C)c(=O)n(C)c2=O)cc1`, for which the growth inhibition is -12.3% in assay [1]; -0.2% in assay [2]; -11.2% in assay [3]; -32.7% in assay [4]; -9.45% in assay [5]; -2.9% in assay [6].
In the case of `CC1(c2ccccc2)C(=O)c2ccccc2-c2ccccc21` (stereo not given), the growth inhibition was 63.5% in assay [1]; 48.4% in assay [2]; 63.8% in assay [3]; 3.45% in assay [4]; 24.7% in assay [5]; 24% in assay [6].
As to `Nc1nc(-c2ccc(Cl)cc2)cc(-c2cc(-c3ccc(Cl)cc3)nc(N)n2)n1`, the growth inhibition in assay [1] is 6.7%; in assay [2] it was -12.9%; in assay [3], -8.15%; in assay [4], -16%; in assay [5], -11.2%; in assay [6] it was 25.4%.
As to `CCC1(CC)SC=C(C)NC1=O`, the growth inhibition was -4.65% in assay [1]; -1.65% in assay [2]; 12.6% in assay [3]; -24.7% in assay [4]; -14.7% in assay [5]; 6.75% in assay [6].
Consider `Cc1ccc(S(=O)(=O)OCCOCCOS(=O)(=O)c2ccc(C)cc2)cc1`, for which the growth inhibition in assay [1] was 30.8%; in assay [2], -0.4%; in assay [3], 2.25%; in assay [4], 4%; in assay [5] it was 18.9%; in assay [6], 17.8%.
